Here are results for 9 compounds from PubChem BioAssay.

Test [1] is described as follows: resazurin metabolic signal in HepG2 cells – cell-based, resazurin fluorescence, 24 h, PK04 Diversity Set, profiling panel (AID 1172). Particulars: HepG2 viability, higher = more signal.
The nature of test [2]: budding yeast growth changes without added modifier – OD600, strain BY4716, 24 h, basal condition, primary screen (AID 1173). Particulars: S. cerevisiae BY4716 growth, OD600, 24 h; higher = more signal, called active from +8 up or from −8 down.
Test [3] can be described thus: viability profiling in MM1S myeloma cells – cell-based, resazurin fluorescence, basal, 24 h, PK04 Diversity Set, profiling panel (AID 1174).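 Further: MM1S multiple myeloma cell line.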 The following applies: higher = more signal, called active from +8 up or from −8 down.
Test [4] concerns the target Dihydroorotate dehydrogenase (quinone), mitochondrial (Plasmodium falciparum (isolate 3D7)) (UniProt Q08210). The test is described as follows: inhibition of P. falciparum DHODH – biochemical, C-terminal His tag, absorbance 600 nm, primary screen (AID 1175).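 Further: recombinant parasite enzyme with a five histidine tag at its C terminus.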 Particulars: PfDHODH enzyme, DCIP absorbance 600 nm; higher = more signal, called active from +8 up or from −8 down.

Test [5] in a line: inhibition of PAO1 biofilm formation – strain PAO1, LB-PBS medium, absorbance 600 nm, primary screen (AID 1176). The following applies: P. aeruginosa PAO1 growth/biofilm, A600, 12 h; higher = more signal.
Test [6] in a line: growth modulation of vineyard yeast isolate – strain RM11-1a, OD600, basal, 24 h, primary screen (AID 1177).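 Further: cultures grown under basal conditions with no added stressor.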 Particulars: S. cerevisiae RM11-1a growth, OD600, 24 h; higher = more signal, called active from +8 up or from −8 down.
A short description of test [7]: growth of efflux-deficient E. coli DRC39 – strain DRC39, OD650, 24 h, E. coli filamentation inducers, primary screen (AID 1178).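 Further: growth measured as culture turbidity by optical density at 650 nm.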 The following applies: E. coli DRC39 acrAB, higher = more signal, called active from +8 up or from −8 down.
The nature of test [8]: growth of efflux-deficient E. coli DRC39 – strain DRC39, OD650, 48 h, E. coli filamentation inducers, primary screen (AID 1179).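 Further: screen aims at cell division blockers that make cells filament.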 The following applies: E. coli DRC39 delta-acrAB growth, higher = more signal, called active from +8 up or from −8 down.
Test [9] can be described thus: viability profiling in RPMI8226 myeloma cells – cell-based, resazurin fluorescence, basal, 24 h, PK04 Diversity Set, profiling panel (AID 1180).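 Further: RPMI8826 multiple myeloma cell line at 5000 cells per well.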 Particulars: higher = more signal. (In general: Resazurin is reduced to fluorescent resorufin, in cell work by metabolically active cells.)
Test [10] has as its target E3 ubiquitin-protein ligase XIAP (Homo sapiens) (UniProt P98170). The test is described as follows: small molecules binding XIAP protein – biophysical, small-molecule microarray, fluorescence 635 nm, primary screen (AID 1181).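 Further: score merges 667 nm emission and signal to noise over triplicate slides.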 The following applies: higher = more signal.
The test system of test [11] is XIP peptide (Xip251-270) binding. In words: XIP fragment 251-270 binding compounds – biochemical, small-molecule microarray, fluorescence 635/667 nm, 0.1 µg/mL protein, primary screen (AID 1182). The following applies: fluorescent protein binding, 635 nm, higher = more signal, called active from +8 up or from −8 down.
The subject of a further test is XIP peptide (Xip251-270). The test is described as follows: compounds binding XIP fragment 251-270 – biochemical, small-molecule microarray, fluorescence 635/667 nm, 0.5 µg/mL protein, primary screen (AID 1183). The following applies: fluorescence 635 nm, higher = more signal.
A short description of test [12]: blood-stage malaria parasite viability loss – strain 3D7, DAPI fluorescence, 100 nL, primary screen (AID 1184).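 Further: parasites grown inside human red blood cells in medium with human serum.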 Particulars: P. falciparum 3D7 growth, 3 d, higher = more signal.
In test [13] the target is Homeobox protein Hox-A13 (Mus musculus) (UniProt Q62424). The test is described as follows: disruptors of Hoxa13 oligonucleotide interaction – biochemical, fluorescence polarization, labeled oligonucleotide, primary screen (AID 1185). The following applies: Hoxa13:DNA binding, 15 min, higher = more signal, called active from +8 up or from −8 down. On the technique in general: In fluorescence polarisation assays a small probe gives low polarisation when free and higher when bound to something large.

Test [14] in a line: blockers of DNA damage checkpoint Chk1 activation – imaging, HeLa, hydroxyurea, phospho-Chk1 antibody, percent positive cells, primary screen (AID 1186). The following applies: hydroxyurea-induced phospho-Chk1 immunofluorescence imaging, higher = more signal.
Test [15] can be described thus: blockers of DNA damage checkpoint Chk1 activation – imaging, HeLa, hydroxyurea, phospho-Chk1 nuclear intensity, primary screen (AID 1187). The following applies: hydroxyurea-induced phospho-Chk1 immunofluorescence imaging, higher = more signal.

SMILES strings stand for the structures. Calls of active or inactive are those of the source. Unless noted, how the calls were made is not given here.

Chain of Dihydroorotate dehydrogenase (quinone), mitochondrial (Plasmodium falciparum (isolate 3D7)) (Q08210 whole entry, looked up): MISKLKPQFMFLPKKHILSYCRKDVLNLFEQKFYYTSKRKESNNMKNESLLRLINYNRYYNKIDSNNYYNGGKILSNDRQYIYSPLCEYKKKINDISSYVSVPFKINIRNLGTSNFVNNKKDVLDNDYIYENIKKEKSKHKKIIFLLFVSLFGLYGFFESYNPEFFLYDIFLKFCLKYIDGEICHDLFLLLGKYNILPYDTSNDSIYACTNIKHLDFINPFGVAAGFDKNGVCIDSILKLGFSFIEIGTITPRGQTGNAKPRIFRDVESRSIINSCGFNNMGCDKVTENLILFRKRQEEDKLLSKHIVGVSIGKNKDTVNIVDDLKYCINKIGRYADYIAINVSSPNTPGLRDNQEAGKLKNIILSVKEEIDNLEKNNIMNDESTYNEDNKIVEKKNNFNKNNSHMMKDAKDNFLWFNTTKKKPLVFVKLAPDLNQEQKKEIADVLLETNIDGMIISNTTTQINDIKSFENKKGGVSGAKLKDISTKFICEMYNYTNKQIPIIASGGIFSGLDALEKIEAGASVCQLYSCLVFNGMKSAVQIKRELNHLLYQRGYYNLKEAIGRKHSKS
Chain of E3 ubiquitin-protein ligase XIAP (Homo sapiens) (P98170 whole entry, looked up, the tested form may be a part): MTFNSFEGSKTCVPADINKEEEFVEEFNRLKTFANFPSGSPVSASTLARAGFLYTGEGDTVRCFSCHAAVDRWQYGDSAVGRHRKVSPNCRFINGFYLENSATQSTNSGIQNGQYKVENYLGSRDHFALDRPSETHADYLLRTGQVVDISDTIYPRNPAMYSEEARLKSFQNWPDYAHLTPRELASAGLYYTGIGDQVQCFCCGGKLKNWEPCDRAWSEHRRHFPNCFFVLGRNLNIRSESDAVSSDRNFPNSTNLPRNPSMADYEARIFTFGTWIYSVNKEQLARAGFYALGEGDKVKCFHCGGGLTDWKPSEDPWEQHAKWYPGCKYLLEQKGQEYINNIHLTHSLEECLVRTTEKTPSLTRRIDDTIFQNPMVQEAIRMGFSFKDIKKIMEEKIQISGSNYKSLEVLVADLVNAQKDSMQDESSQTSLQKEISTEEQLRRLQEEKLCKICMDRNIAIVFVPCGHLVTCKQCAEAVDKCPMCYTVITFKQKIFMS
Chain of Homeobox protein Hox-A13 (Mus musculus) (Q62424 whole entry, looked up): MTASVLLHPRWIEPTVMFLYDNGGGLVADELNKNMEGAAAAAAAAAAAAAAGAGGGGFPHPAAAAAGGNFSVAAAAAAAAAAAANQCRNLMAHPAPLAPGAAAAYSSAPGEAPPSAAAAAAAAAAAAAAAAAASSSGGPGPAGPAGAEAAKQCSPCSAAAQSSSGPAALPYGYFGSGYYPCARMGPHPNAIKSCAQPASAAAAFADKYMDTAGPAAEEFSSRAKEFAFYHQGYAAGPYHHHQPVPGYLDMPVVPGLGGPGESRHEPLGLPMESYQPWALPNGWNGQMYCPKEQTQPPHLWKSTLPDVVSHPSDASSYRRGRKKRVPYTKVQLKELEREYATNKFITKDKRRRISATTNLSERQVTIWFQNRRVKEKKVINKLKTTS

For `COCCOC(=O)N1C(=O)[C@@]2(c3cc(C#CCC(C(=O)OC)C(=O)OC)ccc31)[C@H](c1ccc(OCCO)cc1)N1[C@H](c3ccccc3)[C@H](c3ccccc3)OC(=O)[C@H]1[C@@H]2C(=O)N1CCc2cc(OC)c(OC)cc2C1`, the z-score in [1] is 0.125; in [2], 2.56 (inactive); in test [3], 0.26 (inactive); in test [5] it was 2.25 (inactive); in test [6], 3.32 (inactive); in test [7] it was 0.301 (inactive). The z-score is 0.294 (inactive) in [8]; 0.504 in test [9]; -2 in [12]; 2.86 (inactive) in test [13]; -0.0277 (inactive) in test [14]; 0.246 (inactive) in test [15]. The composite z-score was -0.523 (inactive) in test [4], 0.112 in test [10], 1.24 (inactive) in [11] and 0.727 in the test on XIP peptide (Xip251-270).
As to `CC(C)=C1C(=O)C(c2ccccc2)=C2CN3C(=O)N(CCc4ccccc4)C(=O)[C@]3(Cc3ccc(C(F)(F)F)cc3)[C@H]21`, the z-score in [1] was -1.09; in test [2], 0.908 (inactive); in [3], -1.32 (inactive); in test [5], 0.799 (inactive); in test [6] it was 0.12 (inactive); in test [7], -0.943 (inactive). For the same compound, the z-score in test [8] is -0.633 (inactive); in test [9] it was -1.19; in test [12], -0.503; in test [13], -1.59 (inactive); in test [14], 0.551 (inactive); in test [15], 0.465 (inactive). Further, the composite z-score is -0.29 (inactive) in test [4], -0.213 in test [10], 1.05 (inactive) in test [11] and -0.498 with XIP peptide (Xip251-270).
`COCCOC(=O)N1C(=O)[C@@]2(c3cc(C#CC4(O)CCCCCC4)ccc31)[C@H](C(=O)Nc1nc3ccccc3s1)[C@H]1C(=O)O[C@H](c3ccccc3)[C@H](c3ccccc3)N1[C@@H]2c1ccc(O)cc1`: the z-score in test [1] is -0.0328; in [2], -0.873 (inactive); in test [3] it was -0.858 (inactive); in [5] it was 0.598 (inactive); in [6], 1.24 (inactive); in test [7], 0.487 (inactive). Further, the z-score was 0.613 (inactive) in test [8]; -0.945 in test [9]; 0.219 in test [12]; -1.09 (inactive) in test [13]; -0.205 (inactive) in [14]; 0.0486 (inactive) in test [15]. For the same compound, the composite z-score in test [4] was -1.03 (inactive); in test [10], -0.0274; in test [11], 0.479 (inactive); in the test on XIP peptide (Xip251-270), 0.817.
Regarding `Cc1ccc(C(C)CC(O)C2C=CC3C(=O)N(c4ccccc4)C(=O)C3N2Nc2ccccc2)o1` (centres undefined), the z-score in [1] was -1.38; in test [2], -2.27 (inactive); in test [3] it was -1.01 (inactive); in test [5] it was 0.574 (inactive); in test [6], 0.184 (inactive); in [7] it was 0.1 (inactive). For the same compound, the z-score in test [8] was -0.681 (inactive); in test [9] it was -0.738; in [12], -0.54; in test [13], -1.12 (inactive); in test [14], -0.179 (inactive); in test [15], -0.508 (inactive). The composite z-score in test [4] was -0.478 (inactive); in test [10] it was 0.254; in test [11], 0.0436 (inactive); in the test on XIP peptide (Xip251-270), 0.518.
For `CC1=C2[C@@H](CCc3ccccc3)OB(O)C[C@@H]2[C@@H]2C(=O)N(C)C(=O)[C@@H]2C1`, the z-score in [1] is 0.157; in test [2] it was -2.36 (inactive); in test [3], -0.313 (inactive); in test [5] it was 0.212 (inactive); in test [6], 0.154 (inactive); in test [7] it was 0.672 (inactive). Also, the z-score in [8] was 0.561 (inactive); in test [9], -0.265; in test [12], 0.278; in [13] it was -5.07 (inactive); in [14] it was 0.0183 (inactive); in [15] it was 0.0905 (inactive). Besides, the composite z-score in test [4] is -0.628 (inactive); in [10] it was -0.239; in [11], 0.796 (inactive); in the test on XIP peptide (Xip251-270) it was 0.472.
With `CCCCCN1CC=CC23O[C@@H]4/C=C\CCCOC(=O)C4[C@H]2C(=O)N(C(C)CO)[C@@H]3C1=O` (some centres undefined), the z-score in [1] was 0.652; in test [2], 0.102 (inactive); in test [3] it was 0.295 (inactive); in [5], 0.398 (inactive); in [6], 0.493 (inactive); in test [7], 1.25 (inactive). Besides, the z-score is 0.945 (inactive) in test [8]; 0.541 in test [9]; 0.266 in test [12]; -3.74 (inactive) in test [13]; -0.107 (inactive) in test [14]; 0.37 (inactive) in test [15]. Further, the composite z-score in test [4] is -0.298 (inactive); in test [10], -0.162; in [11], 0.221 (inactive); in the test with XIP peptide (Xip251-270), 0.106.
Take `O=C1C2C=CC(C(O)c3ccco3)N(Nc3ccccc3F)C2C(=O)N1c1ccccc1` (centres undefined): the z-score in [1] is 0.162; in test [2], -0.258 (inactive); in test [3] it was -0.936 (inactive); in test [5] it was 1.04 (inactive); in test [6], 0.101 (inactive); in test [7], -0.887 (inactive). Further, the z-score was -0.921 (inactive) in test [8]; -0.684 in [9]; 1.09 in [12]; -1.61 (inactive) in [13]; 0.456 (inactive) in test [14]; 0.257 (inactive) in [15]. Besides, the composite z-score in test [4] was 0.334 (inactive); in test [10], 0.318; in test [11], 0.36 (inactive); with XIP peptide (Xip251-270), -0.139.
As to `COC(=O)C/C=C/C[C@]1(O)C(=O)N(C)c2ccccc21`, the z-score in [1] was 0.197; in test [2] it was -1.81 (inactive); in [3], 0.913 (inactive); in [5], 0.732 (inactive); in test [6] it was -2.6 (inactive); in [7], 2.38 (inactive). The z-score in test [8] was 0.875 (inactive); in test [9], 0.547; in [12] it was -0.306; in test [13], -1.32 (inactive); in [14], -0.866 (inactive); in [15], -0.467 (inactive). Also, the composite z-score in [4] was -0.429 (inactive); in test [10] it was -0.0861; in test [11], 0.0625 (inactive); with XIP peptide (Xip251-270) it was 0.804.
`COc1ccc(CCNC(=O)[C@@]2(Sc3ccc(C)cc3)CC(=O)N(Cc3ccccc3C(F)(F)F)[C@@H]2c2ccc(CO)cc2I)cc1`: the z-score in test [1] is 0.267; in test [2] it was -5.78 (inactive); in test [3] it was -2.05 (inactive); in test [5], -0.171 (inactive); in [6] it was -1.77 (inactive); in test [7] it was 0.0424 (inactive). The z-score is 0.189 (inactive) in test [8]; -1.72 in [9]; -0.77 in test [12]; -2.7 (inactive) in [13]; 0.17 (inactive) in test [14]; 0.68 (inactive) in [15]. Moreover, the composite z-score in [4] was -1.6 (inactive); in test [10] it was 0.1; in [11] it was 0.232 (inactive); in the test with XIP peptide (Xip251-270) it was 0.853.
